# According to PubChem BioAssay (NCI):
# This is part of a sample that, as a whole, favours compounds with a hit. Of some 83,000 tested, about 20% had one in any assay.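 Compound tested at a single concentration for 48 hours in 96-well plates; a percent growth value below 10 was scored as active.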 Unmarked numbers belong to inactive results. Active and inactive are the calls of the source.
# Key:
# Test in all cases: NCI-60 one-dose screen, 48 h (100 = growth as untreated, 0 = no growth, -100 = all killed)
# Conditions in all cases: 10 µM unless noted
# HCT-15 colon = tested on: HCT-15 colon
# HT29 colon = tested on: HT29 colon
# SNB-75 CNS = tested on: SNB-75 CNS
# SNB-19 CNS = tested on: SNB-19 CNS
# U251 CNS = tested on: U251 CNS
# PC-3 prostate = tested on: PC-3 prostate
# SK-MEL-5 melanoma = tested on: SK-MEL-5 melanoma
# UACC-62 melanoma = tested on: UACC-62 melanoma
# LOX IMVI melanoma = tested on: LOX IMVI melanoma
# SK-MEL-28 melanoma = tested on: SK-MEL-28 melanoma
# SK-MEL-2 melanoma = tested on: SK-MEL-2 melanoma
# SN12C renal = tested on: SN12C renal
# UO-31 renal = tested on: UO-31 renal
# TK-10 renal = tested on: TK-10 renal
# ACHN renal = tested on: ACHN renal
# CAKI-1 renal = tested on: CAKI-1 renal
# CCRF-CEM leukemia = tested on: CCRF-CEM leukemia
# MOLT-4 leukemia = tested on: MOLT-4 leukemia
# EKVX NSCLC = tested on: EKVX NSCLC
# A498 renal = tested on: A498 renal
SMILES,growth (HCT-15 colon),growth (HT29 colon),growth (SNB-75 CNS),growth (SNB-19 CNS),growth (U251 CNS),growth (PC-3 prostate),growth (SK-MEL-5 melanoma) [%],growth (UACC-62 melanoma),growth (LOX IMVI melanoma),growth (SK-MEL-28 melanoma),growth (SK-MEL-2 melanoma),growth (SN12C renal),growth (UO-31 renal),growth (TK-10 renal),growth (ACHN renal),growth (CAKI-1 renal),growth (CCRF-CEM leukemia),growth (MOLT-4 leukemia),growth (EKVX NSCLC),growth (A498 renal)
CCCCCC(=O)Oc1ccc(/C(=C(\C)c2ccccc2)c2ccc(OCCN3CCCCC3)cc2)cc1,58.5%,8.87% (active),92%,89.6%,71.7%,72.2%,83.9,91%,84%,71.4%,81.3%,79.5%,59.8%,85.1%,96.2%,88.6%,85.1%,63.7%,,
CCOC(=O)CCN(CC(C)C)C(=S)Nc1ccccc1,99.5%,105%,105%,99.9%,100%,105%,,99.8%,105%,106%,102%,98.3%,94.4%,104%,101%,102%,118%,100%,100%,
CN(C)CCn1c2ccc(Br)cc2c2nc3ccccc3nc21,20.2%,16.9%,42.3%,31.6%,32.2%,34%,46.8,57.1%,14.8%,84.8%,,26.5%,11%,62.4%,9.3% (active),13.8%,28.4%,13.7%,41.6%,
CC(C)(C)c1cc(/C=N/NC(=O)c2ccccc2NC(=O)c2cccs2)c(O)c(C(C)(C)C)c1,17.1%,25.3%,34.9%,40.6%,13.8%,30.3%,22.9,13.1%,-34.2% (active),51.5%,,40.6%,10.7%,28.8%,21.9%,19.8%,4.59% (active),16.5%,,
Cc1ccc(S(=O)(=O)NNC(=O)/C(=C\c2ccc(Cl)cc2)c2nc3ccccc3s2)cc1,79.5%,106%,68.4%,88.3%,97.5%,90.5%,,80.7%,90.5%,101%,99.4%,92.5%,75.1%,132%,97.7%,83.8%,83.6%,80.1%,91.1%,
CC(=O)OC[C@]12CC[C@@H](C(=O)CBr)[C@@H]1[C@H]1CC[C@@H]3[C@@]4(C)CC[C@H](OC(C)=O)C(C)(C)[C@@H]4CC[C@@]3(C)[C@]1(C)CC2,97.1%,91.8%,84.4%,114%,96.7%,75.8%,75.1,84.9%,-69.6% (active),99.8%,,,90.7%,108%,98.8%,77.4%,-17.4% (active),-5.01% (active),107%,121%
COc1ccc2c(c1)oc1c(C)c3c(c(C)c12)C(=O)N(CCN1CCOCC1)C3=O,102%,99.3%,99.5%,97.5%,105%,82.8%,97.5,93.3%,96.4%,103%,,,85.1%,,104%,88.1%,77.4%,83.1%,110%,109%
C=C1C(=O)O[C@H]2[C@H]1CC/C(CNS(=O)(=O)c1cccc3ccccc13)=C\CC[C@@]1(C)O[C@@H]21,-25% (active),-3.2% (active),66.5%,67.2%,53.1%,45.7%,,29%,14.3%,2.74% (active),59.4%,11.9%,21.9%,8.61% (active),3.67% (active),34.5%,1.32% (active),6.51% (active),59.4%,70.9%
COc1ccc(/C=C/c2nc(Nc3ccc(S(=O)(=O)NC(C)=O)cc3)c3ccccc3n2)cc1,55.2%,67.2%,97.7%,78.9%,74.8%,79.3%,,25.6%,38.3%,96.1%,99%,86.7%,80.6%,92%,68.6%,59.6%,81.7%,79.3%,81.6%,9.58% (active)
CCc1c2c(nc3ccc(OCc4ccc(B(O)O)cc4)cc13)-c1cc3c(c(=O)n1C2)COC(=O)[C@]3(O)CC,18%,3.65% (active),-7.42% (active),8.1% (active),-12% (active),24.4%,,-25.1% (active),-47.8% (active),36%,7.66% (active),6.55% (active),-15.8% (active),27.5%,-12.6% (active),-21% (active),4.37% (active),-5.64% (active),25.4%,-58.4% (active)
COc1cc2nc(-c3ccc(Cl)cc3)cc(OCCCN3CCOCC3)c2cc1OC,19.2%,22.3%,37.5%,73.5%,47.3%,54%,,-20.9% (active),-56% (active),60.1%,73.1%,38.4%,59.6%,97.9%,40.6%,-12% (active),61.4%,56.4%,55.7%,
C[C@H](c1nc2ccc(N)cc2[nH]1)[C@H]1CC[C@H]2[C@@H]3CCC4=CC(=O)CC[C@]4(C)[C@H]3CC[C@]12C,67.8%,51.8%,39.6%,90.9%,70.7%,82.9%,,85%,84.2%,89.4%,106%,88.3%,65.4%,109%,96.9%,91.3%,63.7%,,85.6%,70.3%
Cc1ccc(/C=C(/C#N)n2nnc3cccc(F)c32)cc1,5.46% (active),9.94% (active),-35.7% (active),16.2%,13.9%,20.8%,,13.2%,-14.7% (active),52.4%,14.6%,12.7%,15.6%,25.5%,18.5%,20.1%,4.82% (active),5.52% (active),37.6%,
CCNc1nc2ccc(Nc3ccnc4cc(Cl)ccc34)cc2[nH]1,89.8%,51.1%,87.3%,84.8%,75.2%,63.9%,,92.5%,70.6%,99.5%,103%,75.3%,84.9%,99.4%,103%,98.9%,42.8%,,89.9%,89.5%
CCOc1ccc(/C=N/Nc2cc(C)nc3ccc(Br)cc23)cc1,57.9%,100%,99.9%,99.7%,77.5%,81.4%,,90.5%,84.4%,91.6%,117%,82.6%,73.4%,112%,96.3%,95.2%,38.9%,76.2%,83.5%,
O=C(Cc1ccc(/C=C/C(=O)c2nccs2)cc1)Nc1ccccc1,78.4%,72.7%,108%,84.8%,47.7%,91.7%,,83.9%,72.4%,105%,105%,91.9%,89.1%,98.8%,96.5%,99.9%,14.4%,6.27% (active),103%,
COc1cc(/C=N/NC(=O)c2cnn3c2NC(c2ccccc2)C3)ccc1Oc1ccccc1 (centres undefined),16.8%,0.454% (active),27.6%,39.2%,27.1%,19.6%,28.1,12.6%,37.2%,34.9%,,63.8%,51.5%,46.8%,27.6%,26%,29.3%,49.7%,58.1%,
COc1ccc(/C=C(\C#N)n2nc3cccc(F)c3n2)cc1,96.9%,112%,81.5%,94.6%,102%,111%,,91%,101%,103%,100%,104%,89.6%,100%,99.7%,81.2%,98%,100%,104%,
COc1cc2nc(-c3ccc(Cl)cc3)cc(OCCCN3CCC(O)CC3)c2cc1OC,19%,16.8%,39.6%,73.4%,54.5%,41.7%,,-24.7% (active),-53.3% (active),70%,75.8%,36.6%,51.3%,92.2%,35.1%,-5.22% (active),57.5%,44.1%,56.7%,
COc1cc2cc(Oc3cccc(NC(=O)Nc4cc(C(F)(F)F)cc(C(F)(F)F)c4)c3)c(C)nc2cc1OC,2.75% (active),4.89% (active),9.73% (active),15.5%,-26.5% (active),6.82% (active),,-34.6% (active),1.98% (active),7.66% (active),-30.4% (active),7.69% (active),11.6%,13.2%,5.82% (active),6.4% (active),0.186% (active),,2.88% (active),-11.5% (active)
CCCCCCNC(=O)Oc1ccc(/C(=C(\C)c2ccccc2)c2ccc(OCCCN(C)C)cc2)cc1,25.9%,2.7% (active),86.8%,80.5%,67.3%,79.7%,,56.1%,80.2%,88.3%,92.3%,80.7%,57.8%,91.2%,97.9%,94.8%,77.6%,62.6%,91.1%,
